What was measured:
[1] = molecular target: T1, Serine/threonine-protein kinase 17A (Homo sapiens) (UniProt Q9UEE5); conditions: at 10 µM
T1 sequence (whole entry): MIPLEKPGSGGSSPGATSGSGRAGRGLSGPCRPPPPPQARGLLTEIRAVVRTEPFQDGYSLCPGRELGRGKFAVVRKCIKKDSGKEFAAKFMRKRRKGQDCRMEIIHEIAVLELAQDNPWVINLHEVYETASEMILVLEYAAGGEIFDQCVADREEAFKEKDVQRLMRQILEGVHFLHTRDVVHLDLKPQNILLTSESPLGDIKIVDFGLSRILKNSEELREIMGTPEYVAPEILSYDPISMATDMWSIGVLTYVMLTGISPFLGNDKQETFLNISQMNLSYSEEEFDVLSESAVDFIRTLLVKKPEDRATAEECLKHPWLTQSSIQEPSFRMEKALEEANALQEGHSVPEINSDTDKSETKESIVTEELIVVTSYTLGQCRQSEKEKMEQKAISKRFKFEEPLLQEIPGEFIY

[2] = molecular target: T2, Dual specificity tyrosine-phosphorylation-regulated kinase 2 (Homo sapiens) (UniProt Q92630); conditions: at 1 µM
T2 sequence (whole entry): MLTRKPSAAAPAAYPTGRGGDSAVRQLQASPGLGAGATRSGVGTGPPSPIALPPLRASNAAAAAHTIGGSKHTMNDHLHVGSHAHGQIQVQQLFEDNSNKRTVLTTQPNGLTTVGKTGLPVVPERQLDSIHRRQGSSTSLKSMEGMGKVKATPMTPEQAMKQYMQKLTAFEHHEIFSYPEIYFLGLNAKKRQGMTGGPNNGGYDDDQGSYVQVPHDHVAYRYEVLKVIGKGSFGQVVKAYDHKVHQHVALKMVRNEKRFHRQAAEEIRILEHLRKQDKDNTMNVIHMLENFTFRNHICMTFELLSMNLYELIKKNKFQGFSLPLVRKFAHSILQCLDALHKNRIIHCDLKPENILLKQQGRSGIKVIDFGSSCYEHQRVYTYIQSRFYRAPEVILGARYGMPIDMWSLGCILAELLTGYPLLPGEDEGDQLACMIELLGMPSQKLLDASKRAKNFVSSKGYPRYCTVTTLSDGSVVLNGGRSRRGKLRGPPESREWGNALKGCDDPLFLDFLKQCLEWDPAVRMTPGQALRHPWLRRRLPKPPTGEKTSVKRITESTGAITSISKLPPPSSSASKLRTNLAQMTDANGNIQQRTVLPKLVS

[3] = molecular target: T2, Dual specificity tyrosine-phosphorylation-regulated kinase 2 (Homo sapiens); conditions: at 10 µM
[4] = molecular target: T3, Ephrin type-A receptor 1 (Homo sapiens) (UniProt P21709); conditions: at 1 µM
T3 sequence (whole entry): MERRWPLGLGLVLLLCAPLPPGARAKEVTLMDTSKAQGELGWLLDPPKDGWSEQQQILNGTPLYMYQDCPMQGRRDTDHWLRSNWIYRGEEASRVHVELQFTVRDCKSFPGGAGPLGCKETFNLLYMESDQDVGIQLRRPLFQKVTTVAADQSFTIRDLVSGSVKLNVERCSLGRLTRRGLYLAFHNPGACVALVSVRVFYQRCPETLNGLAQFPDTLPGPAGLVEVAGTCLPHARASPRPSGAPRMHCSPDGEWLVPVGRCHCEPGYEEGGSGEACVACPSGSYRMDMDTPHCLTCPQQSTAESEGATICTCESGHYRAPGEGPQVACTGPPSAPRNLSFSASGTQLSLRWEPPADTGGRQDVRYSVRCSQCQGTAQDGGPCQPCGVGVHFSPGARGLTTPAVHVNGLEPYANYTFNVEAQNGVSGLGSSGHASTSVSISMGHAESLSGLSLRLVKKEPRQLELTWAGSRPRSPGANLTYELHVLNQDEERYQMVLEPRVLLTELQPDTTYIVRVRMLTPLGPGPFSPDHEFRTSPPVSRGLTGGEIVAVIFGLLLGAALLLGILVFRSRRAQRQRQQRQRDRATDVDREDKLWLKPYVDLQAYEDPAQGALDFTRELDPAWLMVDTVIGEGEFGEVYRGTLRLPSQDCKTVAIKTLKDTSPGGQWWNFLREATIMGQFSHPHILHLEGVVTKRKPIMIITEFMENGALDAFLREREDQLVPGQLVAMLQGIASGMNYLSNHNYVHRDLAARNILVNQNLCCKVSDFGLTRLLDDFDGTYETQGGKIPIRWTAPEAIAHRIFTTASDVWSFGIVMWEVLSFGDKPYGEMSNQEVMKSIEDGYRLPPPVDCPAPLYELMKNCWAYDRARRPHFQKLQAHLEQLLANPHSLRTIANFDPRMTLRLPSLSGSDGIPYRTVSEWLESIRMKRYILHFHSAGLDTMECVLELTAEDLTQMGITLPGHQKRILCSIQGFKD

[5] = molecular target: T3, Ephrin type-A receptor 1 (Homo sapiens); conditions: at 10 µM
[6] = molecular target: Ephrin type-A receptor 2 (Homo sapiens) (UniProt P29317); conditions: at 1 µM
[7] = molecular target: Ephrin type-A receptor 2 (Homo sapiens) (UniProt P29317); conditions: at 10 µM
[8] = molecular target: T4, Ephrin type-A receptor 3 (Homo sapiens) (UniProt P29320); conditions: at 1 µM
T4 sequence (whole entry): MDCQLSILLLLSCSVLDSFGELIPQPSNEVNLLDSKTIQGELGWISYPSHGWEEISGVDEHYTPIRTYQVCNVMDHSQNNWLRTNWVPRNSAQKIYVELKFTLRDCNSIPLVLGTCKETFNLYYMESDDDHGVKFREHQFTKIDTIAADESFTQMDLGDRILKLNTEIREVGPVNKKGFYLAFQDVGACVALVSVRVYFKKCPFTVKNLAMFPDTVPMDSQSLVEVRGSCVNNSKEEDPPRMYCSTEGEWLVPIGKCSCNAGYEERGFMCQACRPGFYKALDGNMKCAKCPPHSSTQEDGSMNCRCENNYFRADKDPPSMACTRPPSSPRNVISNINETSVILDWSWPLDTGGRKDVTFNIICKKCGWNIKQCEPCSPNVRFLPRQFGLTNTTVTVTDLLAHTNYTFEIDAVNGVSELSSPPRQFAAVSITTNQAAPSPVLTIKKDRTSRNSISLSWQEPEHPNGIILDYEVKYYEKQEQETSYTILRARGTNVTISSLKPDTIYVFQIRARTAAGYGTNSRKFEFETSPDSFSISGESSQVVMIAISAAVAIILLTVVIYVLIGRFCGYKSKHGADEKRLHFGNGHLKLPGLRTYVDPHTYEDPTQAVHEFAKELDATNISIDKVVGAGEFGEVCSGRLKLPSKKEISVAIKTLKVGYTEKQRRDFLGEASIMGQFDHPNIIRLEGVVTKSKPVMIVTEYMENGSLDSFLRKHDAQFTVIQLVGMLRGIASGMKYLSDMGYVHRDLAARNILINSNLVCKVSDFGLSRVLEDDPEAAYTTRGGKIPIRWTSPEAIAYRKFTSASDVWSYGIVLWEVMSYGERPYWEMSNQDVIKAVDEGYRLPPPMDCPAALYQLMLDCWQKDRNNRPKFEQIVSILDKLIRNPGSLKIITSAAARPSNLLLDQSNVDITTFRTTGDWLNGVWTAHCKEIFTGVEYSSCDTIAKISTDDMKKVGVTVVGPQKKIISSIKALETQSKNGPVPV

[9] = molecular target: T4, Ephrin type-A receptor 3 (Homo sapiens); conditions: at 10 µM
[10] = molecular target: Ephrin type-A receptor 4 (Homo sapiens) (UniProt P54764); conditions: at 1 µM
[11] = molecular target: Ephrin type-A receptor 4 (Homo sapiens) (UniProt P54764); conditions: at 10 µM
[12] = molecular target: Ephrin type-A receptor 5 (Homo sapiens) (UniProt P54756); conditions: at 1 µM
[13] = molecular target: Ephrin type-A receptor 5 (Homo sapiens) (UniProt P54756); conditions: at 10 µM
[14] = molecular target: Ephrin type-A receptor 7 (Homo sapiens) (UniProt Q15375); conditions: at 1 µM
[15] = molecular target: Ephrin type-A receptor 7 (Homo sapiens) (UniProt Q15375); conditions: at 10 µM
[16] = molecular target: T5, Ephrin type-A receptor 8 (Homo sapiens) (UniProt P29322); conditions: at 1 µM
T5 sequence (whole entry): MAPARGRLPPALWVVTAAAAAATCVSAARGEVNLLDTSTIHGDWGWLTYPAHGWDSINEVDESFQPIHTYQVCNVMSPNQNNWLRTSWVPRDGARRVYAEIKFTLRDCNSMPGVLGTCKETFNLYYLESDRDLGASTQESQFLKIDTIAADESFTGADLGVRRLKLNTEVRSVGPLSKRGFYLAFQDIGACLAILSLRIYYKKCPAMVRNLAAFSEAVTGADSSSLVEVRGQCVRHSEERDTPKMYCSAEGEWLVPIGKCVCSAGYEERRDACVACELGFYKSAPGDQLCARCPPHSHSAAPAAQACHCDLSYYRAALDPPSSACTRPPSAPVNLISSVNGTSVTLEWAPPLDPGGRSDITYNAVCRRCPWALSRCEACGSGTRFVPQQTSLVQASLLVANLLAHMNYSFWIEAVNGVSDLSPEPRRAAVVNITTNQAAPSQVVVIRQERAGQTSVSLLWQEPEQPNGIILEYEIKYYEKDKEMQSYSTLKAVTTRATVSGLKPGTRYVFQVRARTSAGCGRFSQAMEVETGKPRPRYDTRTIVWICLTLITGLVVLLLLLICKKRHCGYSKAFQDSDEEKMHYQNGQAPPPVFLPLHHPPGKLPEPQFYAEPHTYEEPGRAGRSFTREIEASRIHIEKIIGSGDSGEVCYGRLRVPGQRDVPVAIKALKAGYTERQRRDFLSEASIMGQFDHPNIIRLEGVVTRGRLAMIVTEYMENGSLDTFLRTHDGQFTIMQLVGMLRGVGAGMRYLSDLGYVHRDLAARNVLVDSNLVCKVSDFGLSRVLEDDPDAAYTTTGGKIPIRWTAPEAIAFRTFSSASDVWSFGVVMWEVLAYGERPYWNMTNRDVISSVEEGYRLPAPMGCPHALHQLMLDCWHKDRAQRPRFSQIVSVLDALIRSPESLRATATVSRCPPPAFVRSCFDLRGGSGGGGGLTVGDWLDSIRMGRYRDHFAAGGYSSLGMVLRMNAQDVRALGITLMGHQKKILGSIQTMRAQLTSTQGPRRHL

[17] = molecular target: T5, Ephrin type-A receptor 8 (Homo sapiens); conditions: at 10 µM
[18] = molecular target: T6, Ephrin type-B receptor 1 (Homo sapiens) (UniProt P54762); conditions: at 1 µM
T6 sequence (whole entry): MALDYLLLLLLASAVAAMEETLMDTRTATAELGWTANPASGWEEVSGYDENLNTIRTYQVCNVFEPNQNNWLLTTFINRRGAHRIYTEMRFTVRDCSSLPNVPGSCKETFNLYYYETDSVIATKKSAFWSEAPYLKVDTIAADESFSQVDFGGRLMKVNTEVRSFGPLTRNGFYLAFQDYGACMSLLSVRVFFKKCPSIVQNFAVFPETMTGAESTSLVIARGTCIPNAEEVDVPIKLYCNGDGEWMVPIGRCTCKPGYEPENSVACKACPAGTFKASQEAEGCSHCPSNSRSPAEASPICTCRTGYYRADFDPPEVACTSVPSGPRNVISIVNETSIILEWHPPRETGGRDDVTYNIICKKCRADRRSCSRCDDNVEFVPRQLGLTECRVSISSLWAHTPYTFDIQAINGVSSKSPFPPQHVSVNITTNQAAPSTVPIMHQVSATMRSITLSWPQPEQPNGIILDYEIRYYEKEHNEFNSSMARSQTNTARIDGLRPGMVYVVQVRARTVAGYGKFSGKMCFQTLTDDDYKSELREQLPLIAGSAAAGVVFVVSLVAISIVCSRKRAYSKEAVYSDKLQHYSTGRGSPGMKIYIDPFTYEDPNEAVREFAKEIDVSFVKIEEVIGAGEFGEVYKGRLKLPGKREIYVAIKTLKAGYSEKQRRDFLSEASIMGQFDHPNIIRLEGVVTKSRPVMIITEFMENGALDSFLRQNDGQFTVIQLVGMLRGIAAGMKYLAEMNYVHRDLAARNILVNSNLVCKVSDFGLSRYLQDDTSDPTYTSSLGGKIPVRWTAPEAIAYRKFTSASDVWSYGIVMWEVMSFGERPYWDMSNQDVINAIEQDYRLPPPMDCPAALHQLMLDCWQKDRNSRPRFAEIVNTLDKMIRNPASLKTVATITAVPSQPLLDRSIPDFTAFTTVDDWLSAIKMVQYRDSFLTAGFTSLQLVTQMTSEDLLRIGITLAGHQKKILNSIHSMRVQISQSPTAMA

Chain of Ephrin type-A receptor 5 (Homo sapiens) (P54756 whole entry): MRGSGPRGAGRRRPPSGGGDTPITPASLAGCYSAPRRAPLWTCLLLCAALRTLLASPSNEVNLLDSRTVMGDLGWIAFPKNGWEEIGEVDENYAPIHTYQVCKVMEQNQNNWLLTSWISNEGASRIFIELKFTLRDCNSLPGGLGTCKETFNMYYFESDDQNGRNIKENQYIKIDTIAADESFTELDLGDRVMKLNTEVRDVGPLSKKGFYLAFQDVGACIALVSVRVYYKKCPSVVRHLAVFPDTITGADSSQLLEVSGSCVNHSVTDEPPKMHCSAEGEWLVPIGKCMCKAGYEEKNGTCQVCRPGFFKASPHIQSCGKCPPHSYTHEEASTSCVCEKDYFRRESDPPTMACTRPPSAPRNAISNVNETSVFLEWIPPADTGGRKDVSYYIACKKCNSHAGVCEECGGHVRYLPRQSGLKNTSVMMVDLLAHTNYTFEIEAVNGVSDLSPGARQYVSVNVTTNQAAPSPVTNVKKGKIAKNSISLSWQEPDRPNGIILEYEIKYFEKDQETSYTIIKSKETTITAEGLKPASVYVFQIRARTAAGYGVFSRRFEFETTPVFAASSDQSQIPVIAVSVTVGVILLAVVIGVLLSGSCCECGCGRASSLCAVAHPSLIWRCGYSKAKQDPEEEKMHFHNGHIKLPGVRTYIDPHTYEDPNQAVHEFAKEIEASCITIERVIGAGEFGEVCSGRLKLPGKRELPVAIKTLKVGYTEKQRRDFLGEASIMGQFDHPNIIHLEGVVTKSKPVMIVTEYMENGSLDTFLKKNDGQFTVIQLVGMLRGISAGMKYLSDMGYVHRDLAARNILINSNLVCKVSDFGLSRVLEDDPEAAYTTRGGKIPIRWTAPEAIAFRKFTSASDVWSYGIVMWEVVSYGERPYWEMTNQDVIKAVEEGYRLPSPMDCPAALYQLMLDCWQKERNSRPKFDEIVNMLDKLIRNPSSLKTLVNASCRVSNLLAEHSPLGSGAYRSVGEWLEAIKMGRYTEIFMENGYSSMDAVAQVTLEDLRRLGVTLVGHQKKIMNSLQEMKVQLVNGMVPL
Chain of Ephrin type-A receptor 2 (Homo sapiens) (P29317 whole entry): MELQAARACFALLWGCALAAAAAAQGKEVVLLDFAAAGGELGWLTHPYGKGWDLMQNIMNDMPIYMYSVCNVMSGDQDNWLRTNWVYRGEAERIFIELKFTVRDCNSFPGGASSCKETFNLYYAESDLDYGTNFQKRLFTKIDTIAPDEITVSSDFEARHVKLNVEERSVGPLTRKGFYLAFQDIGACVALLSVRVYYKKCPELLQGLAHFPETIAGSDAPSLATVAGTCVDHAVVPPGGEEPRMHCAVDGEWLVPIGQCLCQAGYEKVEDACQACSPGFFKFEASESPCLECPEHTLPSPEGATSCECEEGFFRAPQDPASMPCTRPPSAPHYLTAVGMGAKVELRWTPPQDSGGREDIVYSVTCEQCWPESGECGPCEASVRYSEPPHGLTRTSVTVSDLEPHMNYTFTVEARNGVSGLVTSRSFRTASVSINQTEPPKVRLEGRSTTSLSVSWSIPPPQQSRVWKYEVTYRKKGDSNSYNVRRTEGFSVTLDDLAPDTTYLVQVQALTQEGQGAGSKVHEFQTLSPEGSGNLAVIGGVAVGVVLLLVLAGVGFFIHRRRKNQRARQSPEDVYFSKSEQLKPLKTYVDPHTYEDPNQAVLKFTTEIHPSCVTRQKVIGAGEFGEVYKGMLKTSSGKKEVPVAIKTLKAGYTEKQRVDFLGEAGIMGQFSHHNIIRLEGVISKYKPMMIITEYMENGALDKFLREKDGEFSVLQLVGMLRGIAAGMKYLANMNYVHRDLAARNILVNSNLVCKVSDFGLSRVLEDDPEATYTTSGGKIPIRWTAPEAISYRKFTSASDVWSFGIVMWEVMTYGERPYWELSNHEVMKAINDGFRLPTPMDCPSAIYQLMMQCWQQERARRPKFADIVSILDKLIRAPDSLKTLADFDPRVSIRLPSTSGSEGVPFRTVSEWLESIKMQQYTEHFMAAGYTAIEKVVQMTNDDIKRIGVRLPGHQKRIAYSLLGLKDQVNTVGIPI
Chain of Ephrin type-A receptor 4 (Homo sapiens) (P54764 whole entry): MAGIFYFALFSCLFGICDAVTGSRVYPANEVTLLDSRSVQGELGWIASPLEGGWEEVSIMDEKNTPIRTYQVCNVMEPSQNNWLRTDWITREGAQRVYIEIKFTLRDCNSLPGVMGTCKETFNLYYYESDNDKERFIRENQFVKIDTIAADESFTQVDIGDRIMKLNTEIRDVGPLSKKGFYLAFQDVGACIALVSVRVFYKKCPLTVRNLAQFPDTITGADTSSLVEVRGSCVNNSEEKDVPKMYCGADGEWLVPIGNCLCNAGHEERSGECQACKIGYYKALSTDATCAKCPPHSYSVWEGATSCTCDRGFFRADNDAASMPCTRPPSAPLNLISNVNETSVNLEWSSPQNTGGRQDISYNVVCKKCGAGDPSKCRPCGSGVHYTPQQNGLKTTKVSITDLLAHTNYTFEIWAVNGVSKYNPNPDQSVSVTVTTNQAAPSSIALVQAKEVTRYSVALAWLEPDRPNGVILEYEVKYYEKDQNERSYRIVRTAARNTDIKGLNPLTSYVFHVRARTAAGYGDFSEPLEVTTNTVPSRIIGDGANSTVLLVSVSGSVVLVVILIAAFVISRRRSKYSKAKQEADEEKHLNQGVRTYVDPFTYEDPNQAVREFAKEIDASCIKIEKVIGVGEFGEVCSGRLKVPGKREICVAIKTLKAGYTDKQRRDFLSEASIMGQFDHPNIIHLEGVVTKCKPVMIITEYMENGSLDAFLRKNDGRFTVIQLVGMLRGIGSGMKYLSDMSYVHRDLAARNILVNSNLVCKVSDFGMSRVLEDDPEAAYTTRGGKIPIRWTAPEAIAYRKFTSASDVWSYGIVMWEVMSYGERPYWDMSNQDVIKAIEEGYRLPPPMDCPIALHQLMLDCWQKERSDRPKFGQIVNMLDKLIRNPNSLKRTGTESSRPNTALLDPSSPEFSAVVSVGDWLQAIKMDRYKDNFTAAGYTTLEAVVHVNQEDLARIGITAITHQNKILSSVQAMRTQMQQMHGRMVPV
Chain of Ephrin type-A receptor 7 (Homo sapiens) (Q15375 28-998 limits assumed): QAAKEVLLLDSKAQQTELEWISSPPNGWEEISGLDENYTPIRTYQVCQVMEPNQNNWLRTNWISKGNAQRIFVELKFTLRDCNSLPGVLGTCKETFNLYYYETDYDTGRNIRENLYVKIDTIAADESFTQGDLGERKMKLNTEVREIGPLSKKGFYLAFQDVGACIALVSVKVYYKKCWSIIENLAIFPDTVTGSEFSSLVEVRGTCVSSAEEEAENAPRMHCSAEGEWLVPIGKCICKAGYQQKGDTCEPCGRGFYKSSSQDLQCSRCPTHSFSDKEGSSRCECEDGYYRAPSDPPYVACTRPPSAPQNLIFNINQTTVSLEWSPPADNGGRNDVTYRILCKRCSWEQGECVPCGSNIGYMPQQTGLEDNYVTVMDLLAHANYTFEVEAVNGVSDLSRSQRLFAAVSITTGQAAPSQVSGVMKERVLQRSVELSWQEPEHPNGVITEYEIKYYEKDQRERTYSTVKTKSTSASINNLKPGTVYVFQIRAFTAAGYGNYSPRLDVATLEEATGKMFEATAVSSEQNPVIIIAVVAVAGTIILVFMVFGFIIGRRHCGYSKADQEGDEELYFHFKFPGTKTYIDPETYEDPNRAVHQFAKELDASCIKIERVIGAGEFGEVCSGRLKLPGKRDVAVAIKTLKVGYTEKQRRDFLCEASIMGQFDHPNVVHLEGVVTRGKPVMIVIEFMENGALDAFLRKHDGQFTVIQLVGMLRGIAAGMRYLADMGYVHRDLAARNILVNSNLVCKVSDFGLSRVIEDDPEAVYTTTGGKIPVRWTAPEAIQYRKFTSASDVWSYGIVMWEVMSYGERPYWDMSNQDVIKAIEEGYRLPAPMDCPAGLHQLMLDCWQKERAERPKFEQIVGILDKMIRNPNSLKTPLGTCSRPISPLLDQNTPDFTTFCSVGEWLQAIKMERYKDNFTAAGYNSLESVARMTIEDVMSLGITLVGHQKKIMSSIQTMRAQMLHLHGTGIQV

COc1ccc(OC)c2c(=S)c3ccccc3[nH]c12
residual activity [1]: 97% | residual activity [2]: 90% | residual activity [3]: 66% | residual activity [4]: 113% | residual activity [5]: 88% | residual activity [6]: 96% | residual activity [7]: 101% | residual activity [8]: 90% | residual activity [9]: 97% | residual activity [10]: 100% | residual activity [11]: 105% | residual activity [12]: 101% | residual activity [13]: 96% | residual activity [14]: 92% | residual activity [15]: 89% | residual activity [16]: 96% | residual activity [17]: 100% | residual activity [18]: 97%

COc1cc2ncnc(N3CCN(C(=O)Nc4ccc(Oc5ccccc5)cc4)CC3)c2cc1OC
residual activity [1]: 101% | residual activity [2]: 92% | residual activity [3]: 98% | residual activity [4]: 85% | residual activity [5]: 76% | residual activity [6]: 101% | residual activity [7]: 109% | residual activity [8]: 98% | residual activity [9]: 112% | residual activity [10]: 99% | residual activity [11]: 101% | residual activity [12]: 117% | residual activity [13]: 124% | residual activity [14]: 95% | residual activity [15]: 93% | residual activity [16]: 87% | residual activity [17]: 99% | residual activity [18]: 96%

Cc1nc2cc3nc(-c4cccs4)cnc3cc2n1C
residual activity [1]: 14% | residual activity [2]: 108% | residual activity [3]: 87% | residual activity [4]: 111% | residual activity [5]: 121% | residual activity [6]: 110% | residual activity [7]: 105% | residual activity [8]: 127% | residual activity [9]: 94% | residual activity [10]: 115% | residual activity [11]: 96% | residual activity [12]: 107% | residual activity [13]: 114% | residual activity [14]: 104% | residual activity [15]: 90% | residual activity [16]: 111% | residual activity [17]: 96% | residual activity [18]: 103%

Nc1nc(Nc2ccc(S(N)(=O)=O)cc2)nn1C(=S)Nc1c(F)cccc1F
residual activity [1]: 4% | residual activity [2]: 49% | residual activity [3]: -1% | residual activity [4]: 1% | residual activity [5]: 3% | residual activity [6]: 13% | residual activity [7]: -2% | residual activity [8]: 65% | residual activity [9]: 23% | residual activity [10]: 97% | residual activity [11]: 86% | residual activity [12]: 59% | residual activity [13]: 11% | residual activity [14]: 3% | residual activity [15]: -2% | residual activity [16]: 76% | residual activity [17]: 24% | residual activity [18]: 1%

Source: ChEMBL document CHEMBL2218924, “A broad activity screen in support of a chemogenomic map for kinase signalling research and drug discovery” (Biochem J, 2013)
